The nature of experiment [1]: binders of probe aFSTL3 on microarray, primary screen, stem cell growth factor project, biochemical, small-molecule microarray, fluorescence 635/667 (AID 1064).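 Also: measures binding of the biotinylated anti-FSTL3 antibody to printed compounds.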 As to conditions: higher = more signal; small-molecule microarray, probe aFSTL3, fluorescence unless noted.
The nature of experiment [2]: binders from COS7 lysate, DM2A8 probe, primary screen, torsin A project, cell lysate, small-molecule microarray, fluorescence 635/667 (AID 1065). As to conditions: higher = more signal; small-molecule microarray, COS7 cell lysate, probe DM2A8, fluorescence, COS7 lysate expressing mutant human TOR1A unless noted.
Experiment [3] in a line: binders of probe aFGF2 on microarray, primary screen, stem cell growth factor project, biochemical, small-molecule microarray, fluorescence 635/667 (AID 1067).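 Also: measures binding of biotinylated aFGF2 protein to printed compounds on slides; z-score merges feature fluorescence and signal-to-noise across triplicate slides.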 As to conditions: higher = more signal; small-molecule microarray, probe aFGF2, fluorescence unless noted.
The nature of experiment [4]: binders of probe aFGF10 on microarray, primary screen, stem cell growth factor project, biochemical, small-molecule microarray, fluorescence 635/667 (AID 1071).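 Also: score merges 667 nm spot intensity and signal to noise from triplicate slides.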 As to conditions: higher = more signal; small-molecule microarray, probe aFGF10, fluorescence unless noted.
The target of experiment [5] is Neurogenic locus notch homolog protein 2 (Homo sapiens) (UniProt Q04721). In words: Notch2 binders on small-molecule microarrays, primary screen, biochemical, small-molecule microarray, 635 nm fluorescence, stem cell growth factors (AID 1073). To be noted: Notch2 binding, higher = more signal.
The target in experiment [6] is Pro-neuregulin-1, membrane-bound isoform (Homo sapiens) (UniProt Q02297). In words: NRG1 binders on small-molecule microarrays, primary screen, psychiatric disease protein project, biochemical, small-molecule microarray, fluorescence 635/667 (AID 1075).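 Also: score combines 667 nm spot fluorescence with signal to noise.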 As to conditions: NRG1 binding, 635 nm fluorescence, higher = more signal.
For experiment [7], the system named is Neuregulin-1 EGF-like domain. The experiment can be described thus: binders of neuregulin-1 EGF-like domain, primary screen, biochemical, small-molecule microarray, 635 nm fluorescence (AID 1081).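 Also: binding of the protein to compounds printed on small-molecule microarray slides.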 As to conditions: small-molecule microarray binding, higher = more signal.
Experiment [8] can be described thus: FRG1 promoter luciferase signal modulators, primary screen, FRG1 inhibition for FSHD, cell-based, C2C12 myotubes, firefly/Renilla luciferase, luminescence (AID 1084). As to conditions: higher = more signal, called active from +8 up or from −8 down unless noted.
Experiment [9] can be described thus: binders of probe aFST on microarray, primary screen, stem cell growth factor project, biochemical, small-molecule microarray, fluorescence 635/667 (AID 1086).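 Also: score merges 667 nm fluorescence with signal-to-noise of each printed compound spot.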 As to conditions: higher = more signal.
The nature of experiment [10]: binders of probe aHhip on microarray, primary screen, stem cell growth factor project, biochemical, small-molecule microarray, fluorescence 635/667 (AID 1087).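 Also: score merges spot fluorescence at 667nm with spot signal to noise ratio.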 As to conditions: higher = more signal.
Experiment [11] deals with PRMT1 (protein arginine N-methyltransferase 1). The experiment can be described thus: PRMT1 binders on small-molecule microarrays, primary screen, biochemical, small-molecule microarray, 635 nm fluorescence (AID 1088).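 Also: binding of Prmt1 protein to compounds spotted on small-molecule microarray slides.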 To be noted: small-molecule microarray binding, higher = more signal.
Experiment [12] can be described thus: yeast growth modulation, basal conditions, primary screen, YJM789 clinical isolate, OD600, 24 h (AID 1089).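 Also: growth of clinical yeast isolate S. cerevisiae YJM 789 seeded 1000 cells per well; test concentration not given here.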 As to conditions: S. cerevisiae YJM789 growth; higher = more signal, called active from +8 up or from −8 down unless noted.
Experiment [13] is described as follows: fission yeast growth modulation, primary screen, strain 972, OD600, 24 h, no modulator (AID 1090).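 Also: basal condition with compound alone and no growth modifier present; test concentration not given here.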 To be noted: S. pombe 972 growth; higher = more signal, called active from +8 up or from −8 down unless noted.
Experiment [14] in a line: S. cerevisiae growth modulation with rapamycin, primary screen, strain BY4716, OD600, 96 h (AID 1091). Also: test concentration not given here. As to conditions: higher = more signal, called active from +8 up or from −8 down unless noted.
For experiment [15], the target named is Torsin-1A-interacting protein 2 (Homo sapiens) (UniProt Q8NFQ8). In words: LULL1 binders on small-molecule microarray, primary screen, cell lysate, human LULL1 lysate, 635/667 nm fluorescence (AID 1092).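 Also: probe is lysate of COS7 cells overexpressing human LULL1; score merges per-feature 667 nm fluorescence with signal-to-noise.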 To be noted: hLULL1 lysate binding, 635 nm fluorescence, higher = more signal.
Experiment [16] can be described thus: E. coli growth modulation, two-sided OD650, primary screen, E. coli filamentation project, strain DRC41, 24 h (AID 1093).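 Also: MC1000 strain lacking acrAB efflux and sulA so SOS filamentation is blocked; test concentration not given here.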 As to conditions: OD650, 24 h; higher = more signal, called active from +8 up or from −8 down unless noted.
Experiment [17] in a line: small-molecule microarray binders of probe aLefty2, primary screen, biochemical, biotinylated probe, 635/667 nm fluorescence (AID 1094).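 Also: score merges spot fluorescence near 667 nm with spot signal-to-noise ratio.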 As to conditions: higher = more signal; small-molecule microarray, probe aLefty2, fluorescence unless noted.
Experiment [18] deals with Noggin (protein binding on small-molecule microarray). In words: Noggin binders on small-molecule microarray, primary screen, biochemical, 635/667 nm fluorescence (AID 1095).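 Also: score merges 667 nm feature fluorescence with signal to noise over triplicate slides.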 As to conditions: 635 nm fluorescence, higher = more signal.
In experiment [19] the target is Neurogenic locus notch homolog protein 3 (Homo sapiens) (UniProt Q9UM47). The experiment can be described thus: NOTCH3 binders on small-molecule microarray, primary screen, biochemical, 635/667 nm fluorescence (AID 1096). As to conditions: NOTCH3 binding, 635 nm fluorescence, higher = more signal.
Experiment [20] is described as follows: small-molecule microarray binders of probe aEGFR, primary screen, biochemical, biotinylated probe, 635/667 nm fluorescence (AID 1097).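 Also: probe is a biotinylated anti-EGFR antibody binding compounds printed on slides; score combines fluorescence near 667 nm and signal to noise of each spot.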 To be noted: higher = more signal; small-molecule microarray, probe aEGFR, fluorescence unless noted.

Values joined by “and” are separate entries in the source; they are usually repeats but may differ in a detail not shown here. Equal entries are not always repeated. Active and inactive are the calls of the source.

Pro-neuregulin-1, membrane-bound isoform (Homo sapiens), sequence (Q02297 whole entry, looked up, the tested form may be a part, canonical isoform): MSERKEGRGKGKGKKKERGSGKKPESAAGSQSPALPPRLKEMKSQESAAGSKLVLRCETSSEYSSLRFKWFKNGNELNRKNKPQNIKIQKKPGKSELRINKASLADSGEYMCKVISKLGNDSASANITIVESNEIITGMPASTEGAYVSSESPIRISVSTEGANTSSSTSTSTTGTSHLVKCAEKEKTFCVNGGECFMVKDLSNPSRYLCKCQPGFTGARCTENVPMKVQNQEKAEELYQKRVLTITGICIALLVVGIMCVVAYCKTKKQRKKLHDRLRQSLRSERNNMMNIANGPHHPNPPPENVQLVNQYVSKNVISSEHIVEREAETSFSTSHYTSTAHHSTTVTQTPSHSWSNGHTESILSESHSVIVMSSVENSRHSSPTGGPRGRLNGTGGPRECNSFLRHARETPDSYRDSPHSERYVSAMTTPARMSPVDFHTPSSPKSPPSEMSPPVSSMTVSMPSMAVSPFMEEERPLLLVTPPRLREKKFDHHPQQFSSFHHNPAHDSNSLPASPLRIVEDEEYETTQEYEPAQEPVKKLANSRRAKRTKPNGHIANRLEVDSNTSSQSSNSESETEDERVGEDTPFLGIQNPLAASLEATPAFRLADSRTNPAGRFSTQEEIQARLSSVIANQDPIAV
Neurogenic locus notch homolog protein 3 (Homo sapiens), sequence (Q9UM47 whole entry, looked up): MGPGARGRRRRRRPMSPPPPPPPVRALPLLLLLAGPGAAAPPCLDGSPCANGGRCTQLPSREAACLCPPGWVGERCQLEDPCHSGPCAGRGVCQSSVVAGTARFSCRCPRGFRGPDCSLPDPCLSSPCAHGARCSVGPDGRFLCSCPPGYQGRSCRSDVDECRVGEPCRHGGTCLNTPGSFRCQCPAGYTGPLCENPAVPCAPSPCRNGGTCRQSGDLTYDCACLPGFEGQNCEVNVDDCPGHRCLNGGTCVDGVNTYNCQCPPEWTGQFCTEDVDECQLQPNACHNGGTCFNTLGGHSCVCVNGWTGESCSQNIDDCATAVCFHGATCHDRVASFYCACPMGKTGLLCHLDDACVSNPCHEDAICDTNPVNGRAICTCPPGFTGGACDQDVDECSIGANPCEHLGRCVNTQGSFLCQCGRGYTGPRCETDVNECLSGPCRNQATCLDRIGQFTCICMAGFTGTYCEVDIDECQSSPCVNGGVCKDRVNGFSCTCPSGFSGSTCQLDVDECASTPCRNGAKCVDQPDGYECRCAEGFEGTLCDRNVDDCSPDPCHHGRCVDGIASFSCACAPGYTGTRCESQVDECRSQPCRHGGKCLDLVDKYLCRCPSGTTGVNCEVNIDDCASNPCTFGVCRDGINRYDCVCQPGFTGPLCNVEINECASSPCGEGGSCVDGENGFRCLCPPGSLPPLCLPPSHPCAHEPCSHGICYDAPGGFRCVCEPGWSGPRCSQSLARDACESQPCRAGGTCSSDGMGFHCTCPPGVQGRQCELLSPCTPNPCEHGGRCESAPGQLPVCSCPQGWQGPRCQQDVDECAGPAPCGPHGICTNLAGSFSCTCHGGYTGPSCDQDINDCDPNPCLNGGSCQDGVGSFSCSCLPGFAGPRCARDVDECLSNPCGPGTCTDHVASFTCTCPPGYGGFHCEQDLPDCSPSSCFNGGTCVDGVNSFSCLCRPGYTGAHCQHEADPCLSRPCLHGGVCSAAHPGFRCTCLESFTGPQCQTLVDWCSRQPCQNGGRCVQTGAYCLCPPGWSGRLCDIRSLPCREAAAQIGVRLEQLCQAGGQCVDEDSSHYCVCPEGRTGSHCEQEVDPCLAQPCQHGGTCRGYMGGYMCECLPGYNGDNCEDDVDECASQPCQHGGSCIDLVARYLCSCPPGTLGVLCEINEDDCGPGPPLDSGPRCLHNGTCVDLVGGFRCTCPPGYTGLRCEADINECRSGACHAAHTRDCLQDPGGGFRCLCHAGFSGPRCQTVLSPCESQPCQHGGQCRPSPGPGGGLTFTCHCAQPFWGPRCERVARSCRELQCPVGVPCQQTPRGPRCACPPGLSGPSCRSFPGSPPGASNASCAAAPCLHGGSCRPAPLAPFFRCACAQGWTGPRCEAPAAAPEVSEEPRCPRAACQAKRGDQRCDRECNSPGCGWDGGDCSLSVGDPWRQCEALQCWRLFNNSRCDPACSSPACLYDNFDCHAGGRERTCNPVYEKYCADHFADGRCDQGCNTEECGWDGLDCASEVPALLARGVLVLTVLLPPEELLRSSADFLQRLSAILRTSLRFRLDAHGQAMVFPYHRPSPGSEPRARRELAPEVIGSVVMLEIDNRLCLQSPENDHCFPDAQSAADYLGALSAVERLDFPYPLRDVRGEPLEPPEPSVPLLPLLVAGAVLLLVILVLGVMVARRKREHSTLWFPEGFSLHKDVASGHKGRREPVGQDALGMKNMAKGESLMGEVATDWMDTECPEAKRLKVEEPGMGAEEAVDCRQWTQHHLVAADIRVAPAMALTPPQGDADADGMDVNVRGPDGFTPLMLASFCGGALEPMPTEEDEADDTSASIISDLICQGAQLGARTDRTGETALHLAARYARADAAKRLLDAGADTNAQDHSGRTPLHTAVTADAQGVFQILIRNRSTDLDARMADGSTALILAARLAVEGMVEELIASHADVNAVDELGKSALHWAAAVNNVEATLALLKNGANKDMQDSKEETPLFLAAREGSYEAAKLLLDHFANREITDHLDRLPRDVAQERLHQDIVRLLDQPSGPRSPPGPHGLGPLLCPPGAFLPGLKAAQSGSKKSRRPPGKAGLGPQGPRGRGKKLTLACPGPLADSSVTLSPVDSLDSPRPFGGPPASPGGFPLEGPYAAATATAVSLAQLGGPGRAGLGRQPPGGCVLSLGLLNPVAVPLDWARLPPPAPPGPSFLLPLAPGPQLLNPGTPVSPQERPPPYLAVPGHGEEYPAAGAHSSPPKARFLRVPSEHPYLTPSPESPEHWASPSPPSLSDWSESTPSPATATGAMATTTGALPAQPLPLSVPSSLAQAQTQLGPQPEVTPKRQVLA
Torsin-1A-interacting protein 2 (Homo sapiens), sequence (Q8NFQ8 whole entry, looked up): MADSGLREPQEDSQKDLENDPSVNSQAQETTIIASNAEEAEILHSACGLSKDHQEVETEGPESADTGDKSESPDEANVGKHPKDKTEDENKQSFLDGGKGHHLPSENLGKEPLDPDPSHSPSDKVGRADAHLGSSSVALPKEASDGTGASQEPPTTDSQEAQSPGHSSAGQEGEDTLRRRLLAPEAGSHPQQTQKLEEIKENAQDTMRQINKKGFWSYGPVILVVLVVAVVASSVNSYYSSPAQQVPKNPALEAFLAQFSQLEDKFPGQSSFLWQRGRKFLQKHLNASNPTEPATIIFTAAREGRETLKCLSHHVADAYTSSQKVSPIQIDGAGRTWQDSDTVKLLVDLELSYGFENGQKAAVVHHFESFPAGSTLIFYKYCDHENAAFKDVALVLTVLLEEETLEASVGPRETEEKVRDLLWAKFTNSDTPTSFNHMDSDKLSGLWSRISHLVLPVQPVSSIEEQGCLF

On to `OCc1ccc(C2=CC(c3cccs3)N(Cc3cccc(OC(F)(F)F)c3)CC2)cc1` (stereo not given), for which the composite z-score in experiment [1] is -0.0593; in [2] it was 0.466; in [3], -0.0996; in experiment [4] it was -0.242; in experiment [5] it was -0.515; in [6], 0.764. Besides, the composite z-score in experiment [7] was 0.536; in experiment [9], -0.0002; in [10], 0.0908; in experiment [11], 1.08; in [15] it was 1.1; in [17] it was -0.145. The composite z-score is 0.257 in [18], 0.0155 in experiment [19] and -0.1 in [20]. The z-score was -0.39 (inactive) in experiment [8]; -0.583 (inactive) in experiment [12]; -3.83 (inactive) in experiment [13]; 4.58 (inactive) in [14]; 0.398 (inactive) in experiment [16].
Regarding `CC1N(P(=O)(c2ccccc2)c2ccccc2)CC(O)(c2ccccc2)CC12CC2` (stereo not given), the composite z-score was 0.401 and 0.0381 in [1]; -1.21 and -0.157 in [2]; 0.0161 and 0.221 in experiment [3]; 0.309 and 0.352 in experiment [4]; 0.621 and 1.54 in experiment [5]; 2 and 1.82 in [6]. Besides, the composite z-score was 1.41 and 0.526 in experiment [7]; -0.0551 and 1.02 in experiment [9]; 0.238 and 0.535 in experiment [10]; 0.453 and -1.07 in experiment [11]; 3.87 and 3.05 in [15]; 0.084 and 0.644 in experiment [17]. The composite z-score in experiment [18] is -1.15 and -1.06; in experiment [19], -1.14 and -0.154; in [20], -0.0565 and 0.174. Moreover, the z-score was 2.45 (inactive) and -0.78 (inactive) in experiment [8]; 0.401 (inactive) and -2.96 (inactive) in experiment [12]; 0.614 (inactive) and -1.46 (inactive) in [13]; 0.973 (inactive) and 0.0418 (inactive) in [14]; -0.476 (inactive) and -0.172 (inactive) in [16].
For `CCc1cc2c(nc1CC)CCN(CCC(C)=NOC)C2`, the composite z-score was 0.515 in [1]; 0.974 in [2]; -0.0097 in [3]; 0.324 in [4]; 0.608 in experiment [5]; 0.0159 in [6]. Besides, the composite z-score in experiment [7] was found to be 0.763; in experiment [9] it was 0.497; in [10], 0.113; in [11], 0.766; in [15], 0.839; in [17], 0.327. Moreover, the composite z-score in experiment [18] was 0.601; in experiment [19], 0.0855; in [20], 0.0631. Further, the z-score in experiment [8] is 2.07 (inactive); in experiment [12], 0.259 (inactive); in experiment [13] it was -1.54 (inactive); in experiment [14], -0.21 (inactive); in [16], -0.0797 (inactive).
On to `C[C@H]1O[C@H]2C3=C(C(=O)[C@@H]4O[C@@H]4[C@@H]3O)[C@@H]1[C@@H]1[C@@H](C)OC=C3[C@@H](O)[C@H]4O[C@H]4C(=O)[C@]312`, for which the composite z-score is -0.294 in experiment [1]; 0.0164 in experiment [2]; -0.102 in experiment [3]; -0.494 in [4]; -0.468 in experiment [5]; -0.48 in experiment [6]. The composite z-score is -0.894 in experiment [7]; -0.293 in experiment [9]; -0.0994 in experiment [10]; -1.42 in [11]; -0.697 in [15]; -0.166 in experiment [17]. Also, the composite z-score in [18] is -0.394; in [19], -1.62; in experiment [20], -0.0238. Besides, the z-score is -2.19 (inactive) in experiment [8]; -1.16 (inactive) in experiment [12]; -0.568 (inactive) in [13]; -0.584 (inactive) in [14]; -0.529 (inactive) in experiment [16].
For `C[C@@H]1OC=C2[C@@H](O)[C@H]3O[C@H]3C(=O)[C@]23[C@H]1[C@H]1C2=C([C@@H](O)[C@H]4O[C@H]4C2=O)[C@@H]3O[C@@H]1C`, the composite z-score in experiment [1] is -0.532; in [2], 0.0437; in experiment [3] it was -0.169; in [4], -0.0391; in experiment [5], 0.121; in [6], -0.854. Besides, the composite z-score was -0.372 in [7]; -0.192 in [9]; 0.0274 in experiment [10]; -0.259 in experiment [11]; -0.957 in experiment [15]; -0.101 in experiment [17]. For the same compound, the figures for the composite z-score in experiment [18], in experiment [19] and in [20] were 0.195, -0.186 and -0.0689, respectively. Also, the z-score in experiment [8] is -0.165 (inactive); in experiment [12], -0.676 (inactive); in experiment [13], 0.585 (inactive); in experiment [14], 0.0254 (inactive); in [16] it was -0.101 (inactive).
Consider `COC(=O)[C@H]1[C@@H](O)[C@@]2(O)c3c(OC)cc(OC)cc3O[C@@]2(c2ccc(OC)cc2)[C@@H]1c1ccccc1`, for which the composite z-score in [1] was -0.327; in [2], 0.287; in experiment [3], -0.0894; in [4], 0.52; in experiment [5], 0.514; in [6], 0.167. Besides, the composite z-score in experiment [7] was 0.357; in [9], 0.0836; in experiment [10], -0.152; in [11], 0.002; in [15], 0.485; in [17], -0.221. In addition, the figures for the composite z-score in experiment [18], in experiment [19] and in [20] were 0.782, 0.708 and -0.0714, respectively. Further, the z-score in [8] was 0.128 (inactive); in experiment [12] it was -0.543 (inactive); in experiment [13], -2.36 (inactive); in [14], 0.118 (inactive); in [16] it was 0.449 (inactive).

For the origin of these results see PubChem BioAssay.
